Measurements published in PubChem BioAssay AID1159580 (chemical genetic matrix, 2015).
Where “and” joins values, the source holds several entries; their conditions need not be identical. Equal entries are not always repeated. The campaign covered roughly 5,500 compounds. About 2,000 (36%) were called active. Not shown: some 18% with an inconclusive outcome. Rule as the data show it: active = normalized growth mostly below about 0.91 (no sharp cut-off); inconclusive = no clear call, values can overlap the other calls; inactive = mostly above about 0.92. The list shows a part of the results.

Assay: chemical genetic growth profiling, strain panel (AID 1159580);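 also: tested at 20 µM; growth read once vehicle control cultures reached saturation at 30 °C; 1 = growth at the plate median or of vehicle wells; lower values mean less growth of the strain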
Details: S. cerevisiae deletion strains, growth OD

Measured: normalized growth

c1ccc(N=Nc2ccccc2)cc1
inactive: locus YAL021C, strain ccr4, active compounds read low 1.02 | locus YAL026C, strain drs2, active compounds read low 0.998 | locus YAL030W, strain snc1, active compounds read low 0.985 | locus YBL061C, strain skt5, active compounds read low 0.991 | locus YBR009C, strain hhf1, active compounds read low 0.985 | locus YBR021W, strain FUR4, active compounds read low 1.01 | locus YBR023C, strain chs3, active compounds read low 0.99 | locus YBR171W, strain sec66, active compounds read low 0.975 | locus YBR229C, strain ROT2, active compounds read low 1 | locus YBR231C, strain swc5, active compounds read low 0.984 | locus YBR279W, strain paf1, active compounds read low 0.985 | locus YCL011C, strain gbp2, active compounds read low 0.992 | locus YCL016C, strain dcc1, active compounds read low 0.982 | locus YCL029C, strain bik1, active compounds read low 1.03 | locus YCL061C, strain MRC1, active compounds read low 0.993 | locus YCL069W, strain vba3, active compounds read low 0.988 | locus YCR088W, strain abp1, active compounds read low 0.991 | locus YDL005C, strain med2, active compounds read low 0.977 | locus YDL035C, strain GPR1, active compounds read low 0.981 | locus YDL040C, strain nat1, active compounds read low 0.985 | locus YDL074C, strain BRE1, active compounds read low 0.942 | locus YDL101C, strain DUN1, active compounds read low 0.979 | locus YDL134C, strain PPH21, active compounds read low 0.968 | locus YDL185W, strain tfp1, active compounds read low 1.01 | locus YDL192W, strain arf1, active compounds read low 1.03 | locus YDR001C, strain nth1, active compounds read low 0.987 | locus YDR069C, strain doa4, active compounds read low 0.995 | locus YDR101C, strain arx1, active compounds read low 1.02 | locus YDR137W, strain rgp1, active compounds read low 0.911 | locus YDR150W, strain NUM1, active compounds read low 1 | locus YDR159W, strain sac3, active compounds read low 1.01 | locus YDR162C, strain NBP2, active compounds read low 1.01 | locus YDR195W, strain ref2 0.994 | locus YDR297W, strain sur2, active compounds read low 0.987 | locus YDR318W, strain mcm21, active compounds read low 1.02 | locus YDR334W, strain swr1, active compounds read low 0.989 | locus YDR335W, strain msn5, active compounds read low 0.972 | locus YDR388W, active compounds read low 1.03 | locus YDR392W, strain spt3, active compounds read low 0.992 | locus YDR502C, strain sam2, active compounds read low 1.02 | locus YEL003W, strain gim4, active compounds read low 0.996 | locus YEL037C, strain rad23, active compounds read low 0.988 | locus YEL061C, strain CIN8 (second series), active compounds read low 0.976 | locus YEL061C, strain CIN8, active compounds read low 1 | locus YER015W, strain faa2, active compounds read low 0.996 | locus YER016W, strain bim1, active compounds read low 0.992 | locus YER110C, active compounds read low 1.03 | locus YER111C, strain swi4, active compounds read low 0.987 | locus YER155C, strain BEM2 (second series), active compounds read low 0.906 | locus YER155C, strain BEM2, active compounds read low 1.01 | locus YER167W, strain BCK2, active compounds read low 0.998 | locus YFR010W, strain ubp6, active compounds read low 0.99 | locus YGL078C, strain dbp3, active compounds read low 1.02 | locus YGL086W, strain mad1, active compounds read low 1.01 | locus YGL167C, strain pmr1, active compounds read low 0.992 | locus YGL173C, strain kem1, active compounds read low 0.993 | locus YGL227W, strain vid30, active compounds read low 0.992 | locus YGL240W, strain doc1, active compounds read low 0.975 | locus YGL248W, strain PDE1, active compounds read low 0.982 | locus YGL253W, strain hxk2, active compounds read low 0.996 | locus YGR078C, strain PAC10, active compounds read low 0.939 | locus YGR135W, strain pre9, active compounds read low 1.02 | locus YGR229C, strain SMI1, active compounds read low 0.966 | locus YGR252W, strain gcn5, active compounds read low 0.999 | locus YHR013C, strain ard1, active compounds read low 1.07 | locus YHR027C, strain rpn1, active compounds read low 0.987 | locus YHR030C, strain SLT2, active compounds read low 1.01 and 0.972 | locus YHR079C, strain IRE1 (second series), active compounds read low 1.02 | locus YHR079C, strain IRE1, active compounds read low 0.967 | locus YHR094C, strain hxt1, active compounds read low 1.03 | locus YHR129C, strain ARP1, active compounds read low 1 | locus YHR142W, strain chs7, active compounds read low 1.01 | locus YHR200W, strain rpn10, active compounds read low 1.03 | locus YIL066C, strain RNR3, active compounds read low 0.986 | locus YIL073C, strain SPO22, active compounds read low 1.08 | locus YIL125W, strain kgd1, active compounds read low 1.01 | locus YIR030C, strain dcg1, active compounds read low 1.04 | locus YJL092W, strain hpr5, active compounds read low 0.976 | locus YJL095W, strain BCK1 (second series), active compounds read low 0.979 | locus YJL095W, strain BCK1, active compounds read low 0.983 and 0.961 | locus YJL115W, strain asf1, active compounds read low 0.989 | locus YJL129C, strain trk1, active compounds read low 0.969 | locus YJL134W, strain LCB3, active compounds read low 1.01 | locus YJL154C, strain vps35, active compounds read low 0.984 | locus YJL164C, strain tpk1, active compounds read low 0.996 | locus YJL166W, strain qcr8, active compounds read low 0.976 | locus YJL168C, strain set2, active compounds read low 1.02 | locus YJL187C, strain SWE1 (second series), active compounds read low 0.971 | locus YJR043C, strain POL32, active compounds read low 0.996
